Assay results published in paper PMC3218832.

Each sequence was assayed against RELARELA (p65 homodimer) (Homo sapiens, UniProt Q04206 1-307) (assay: protein binding microarray; high values mean tight binding). Conditions: dsDNA, one strand shown.
Sequence of RELARELA (p65 homodimer) (Q04206 1-307): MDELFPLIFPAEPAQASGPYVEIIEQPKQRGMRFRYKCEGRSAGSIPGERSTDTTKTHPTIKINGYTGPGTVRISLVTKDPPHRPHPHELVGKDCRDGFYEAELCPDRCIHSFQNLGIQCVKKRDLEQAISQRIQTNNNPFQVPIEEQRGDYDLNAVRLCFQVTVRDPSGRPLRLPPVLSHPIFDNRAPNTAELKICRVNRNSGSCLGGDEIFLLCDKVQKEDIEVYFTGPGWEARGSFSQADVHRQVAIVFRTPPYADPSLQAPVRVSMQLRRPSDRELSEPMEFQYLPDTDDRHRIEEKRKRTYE

| Sequence | binding signal |
| --- | --- |
| CAATGTGTCCT | 0.249 z-score |
| CAGTTCTCCCT | 0.501 z-score |
| AAGGTACTCCC | -0.19 z-score |
| CAAGTTGTCCC | 0.644 z-score |
| GGAGGTATCCC | -0.331 z-score |
| AAGGGAATCCC | 2.03 z-score |
| CAATGTTCCCT | 0.185 z-score |
| AAATTACTCCC | 0.447 z-score |
| GAATTCGCCCT | 0.00849 z-score |
| CAGAGACCCCC | -1.05 z-score |
| CGGTGAGCCCC | -0.508 z-score |
| CGAGATACCCC | -0.193 z-score |
| CAGGGGATCCC | 1.59 z-score |
| CGGGAGATCCT | -0.093 z-score |
| GGAAATGTCCC | 1.93 z-score |
| GAGAGTATCCC | -0.187 z-score |
| CAAAGGCCCCC | -1.53 z-score |
| AGAGGTTCCCC | 0.439 z-score |
| CGAAAAATCCT | 0.627 z-score |
| CGGGTAGTCCC | 1.24 z-score |

| Sequence | binding signal |
| --- | --- |
| GAGAGCCCCCC | -1.07 z-score |
| GAAGGCGTCCC | -0.376 z-score |
| CGATAGCTCCT | -0.609 z-score |
| AGAATGTTCCT | 0.037 z-score |
| AGAATCCCCCC | 1.06 z-score |
| AGAAACGTCCT | -0.192 z-score |
| GAAGTAATCCT | -0.663 z-score |
| AGGGACGTCCT | 0.554 z-score |
| CGAATACCCCT | 0.147 z-score |
| CAGAGCACCCT | -0.924 z-score |
| AAAGACTCCCT | -0.338 z-score |
| GAGATATCCCC | 0.294 z-score |
| AAAGTGATCCT | -0.833 z-score |
| AAGAGGTTCCT | 0.0133 z-score |
| AGGTAATTCCT | 1.47 z-score |
| CAGGGATCCCC | 0.967 z-score |
| CGGTGTACCCT | -0.287 z-score |
| AAGATGCCCCC | 0.101 z-score |
| AAAATAACCCC | 0.617 z-score |
